The list is not random: actives were taken first. Their share in the collection is about 0.4%.
Rac1 mut GTP = alters GTP binding to activated mutant human Rac1 | GST-Rac1 activated beads, fluorescent GTP binding, flow cytometry; actives lie on both sides; 100% means binding = to untreated wells | percent activity (GTP binding), % at 10 µM | hit rate 0.11% among 190,000;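 active = GTP binding at least 20 percentage points away from the 100% baseline, in either direction, so actives lie on both sides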
Rac1 wt GTP bind = alters GTP binding to wildtype human Rac1 | P63000 | GST-Rac1 beads, fluorescent GTP binding, flow cytometry; actives lie on both sides; 0 = cold GTP competed, 100 = untreated | GTP binding activity (% of control), % at 10 µM | hit rate 0.27% among 190,000;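 active = GTP binding activity at least 20 points away from the 100% control level, either lower or higher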
Rab2 wt GTP = changes GTP binding to wildtype dog Rab2A, up or down | P61105 | GST-Rab2 wt beads, Bodipy-GTP binding, flow cytometry | GTP binding activity, % at 10 µM | hit rate 0.19% among 190,000;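 active = GTP binding activity at least 20 points away from 100%, either lowered or raised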;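 note: 0% = beads with excess unlabeled GTP and 100% = no-compound control corrected for plate trend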
Cdc42 wt GTP = human Cdc42 wildtype GTP binding change, either direction; P60953; hit rate 0.2% among 190,000; percent activity (GTP binding), % at 10 µM; AID 761; GST-Cdc42 beads, Bodipy-GTP binding, flow cytometry; actives lie on both sides;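 active = percent activity GTP binding at least 20 points away from the 100% baseline, either down as inhibitor or up as activator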;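 note: median bead fluorescence of bound Bodipy-FL-GTP at 100 nM; 0% = excess unlabeled GTP control and 100% = no compound control; below 100% means less GTP binding so inhibitor and above means activator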
Target sequence (P60953 whole entry, looked up): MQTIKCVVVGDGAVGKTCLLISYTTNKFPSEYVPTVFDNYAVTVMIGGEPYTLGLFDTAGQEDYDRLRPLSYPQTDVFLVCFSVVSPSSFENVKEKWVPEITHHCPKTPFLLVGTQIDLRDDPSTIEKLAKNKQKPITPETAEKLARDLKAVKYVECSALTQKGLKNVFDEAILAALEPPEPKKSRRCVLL
Rab7 wt GTP bind = alters GTP binding to wildtype dog Rab7; GST-Rab7 beads, fluorescent GTP binding, flow cytometry; actives lie on both sides; untreated = 100%, excess cold GTP = 0%; GTP binding activity (percent of control), % at 10 µM; hit rate 0.055% among 190,000;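 active = fluorescent GTP binding to Rab7 beads changed by at least 20 points from the 100% baseline, either direction, mostly lower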;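 note: median green fluorescence of bound Bodipy-FL-GTP per Rab7 bead population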
HRas wt GTP = human HRas wildtype GTP binding, change in either direction; GST-Ras wt beads, Bodipy-FL-GTP binding, flow cytometry; actives lie on both sides; hit rate 0.14% among 190,000; GTP binding activity, % at 10 µM;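 active = GTP binding activity at least 20% away from the 100% baseline, either lowered as inhibitor or raised as activator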;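 note: 0% = unlabeled GTP competition control and 100% = no-compound control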
Target sequence (P01112 whole entry, looked up): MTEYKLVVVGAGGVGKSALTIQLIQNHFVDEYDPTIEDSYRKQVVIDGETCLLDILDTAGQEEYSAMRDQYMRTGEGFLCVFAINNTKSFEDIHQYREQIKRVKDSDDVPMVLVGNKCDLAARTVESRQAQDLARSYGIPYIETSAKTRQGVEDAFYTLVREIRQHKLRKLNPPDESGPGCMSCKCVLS
The depositor's hits bear a star; [ ] = dose if it differs, or a comment.

SMILES	Rac1 mut GTP	Rac1 wt GTP bind	Rab2 wt GTP	Cdc42 wt GTP	Rab7 wt GTP bind	HRas wt GTP
COc1cc2[nH]c(=S)nc(NCC3CCCO3)c2cc1OC (stereo unspecified)	84	74*	80	74*	88	81
Cc1nc2nc(SCC(=O)NCCN3CCOCC3)nn2c(C)c1Cc1ccccc1	100	103	100	99	100	100
CC(C)Cc1csc(NC(=O)c2ccccc2Cl)c1C(=O)O	82	79*	80	78*	85	81
O=C(Oc1ccc(C(=S)N2CCOCC2)cc1Br)c1cc(Cl)ccc1Cl	95	99	96	97	98	98
COc1ccc([N+](=O)[O-])cc1NC(=O)Cc1ccc(Cl)cc1	101	100	99	98	98	101
O=C(NC(Cc1ccccc1)C(=O)O)/C(=C/c1ccccc1)NC(=O)c1cccc(Br)c1 (stereo unspecified)	90	97	96	92	102	96
O=C(NCCCN1CCOCC1)c1cccc(S(=O)(=O)Nc2cc(Cl)ccc2Cl)c1	92	96	94	94	101	96
COc1ccc(OCc2nc3c4cc(OC)c(OC)cc4nc(=S)n3[nH]2)cc1	89	77*	83	87	90	82
COC(=O)CSc1nc2cc(Cl)ccc2c(=O)n1C1CCCC1	92	89	80	79*	90	80
COc1ccc(-c2nnc(SCC(=O)c3cccs3)o2)cc1	62*	58*	60*	54*	59*	42*
Cc1cccc(Cc2c(C)nc3nc(SCC(=O)O)nn3c2C)c1	68*	72*	74*	66*	89	78*
Cc1cc(S(=O)(=O)NCCCN2CCOCC2)ccc1F	98	103	101	100	107	100
Cc1c(C(=O)N/N=C/c2ccc(O)c(Br)c2)sc(N)c1C#N	92	76*	79*	89	93	80
CC(C)CCNC(=O)Cc1ccc(Nc2nc(=S)[nH]c3ccccc23)cc1	89	73*	75*	80	96	75*
O=C(C(=O)N1CCCC1CO)N1CCCC1CO (stereo unspecified)	96	99	95	96	96	94
NC(=S)N=Nc1c(O)[nH]c2c(Br)cc(Br)cc12	84	71*	74*	75*	93	75*
O=[N+]([O-])c1ccccc1/C=C/C=N/n1c(-c2ccco2)n[nH]c1=S	75*	77*	82	76*	84	80
N#Cc1cccc(S(=O)(=O)NCC(=O)OCC(=O)c2ccc[nH]2)c1	94	97	96	95	93	94
COc1ccc(C(=O)N/C(=C\c2cccc([N+](=O)[O-])c2)C(=O)Nc2cccc(C(=O)O)c2)cc1	82	64*	60*	62*	92	69*
CCN(CC)C(=O)Cn1c(=O)c2ccccc2n2c(=S)sc(-c3cccc(C)c3)c12	101	102	103	99	102	98
Cc1cc(N=NC(=O)c2ccccc2O)c2ccccc2c1O	82	74*	78*	76*	91	83
NS(=O)(=O)c1ccc(N2N=C(c3ccccc3)CC2c2cccc(F)c2)cc1 (stereo unspecified)	101	106	100	61*	102	102
CCOC(=O)C1(Cc2ccccc2)CCN(Cc2ccc3c(c2)OCCO3)CC1	97	97	98	97	102	98
Cc1ccc(C)n1-c1ccc(-c2ccnc(N)n2)cc1	94	99	95	91	95	94
CC1=Nc2nc(N3CCCCC3)c(C#N)c3c4c(nc(c23)N1)N(c1ccc(C(C)C)cc1)C(=O)C4	95	97	92	93	99	95
SMILES	Rac1 mut GTP	Rac1 wt GTP bind	Rab2 wt GTP	Cdc42 wt GTP	Rab7 wt GTP bind	HRas wt GTP
O=C(Cc1ccc(Nc2nc(=S)[nH]c3ccccc23)cc1)NC1CCCCC1	76*	57*	66*	65*	82	68*
Cc1nc(SCC(=O)O)c(C#N)c(C)c1CC(=O)c1ccccc1	93	92	95	94	94	93
COc1ccc(C(=O)Nc2nc3ccccc3[nH]2)cc1S(=O)(=O)N1CCOCC1	90	82	77*	78*	82	80
CCOc1ccc(NS(=O)(=O)c2ccc(C)c(C(=O)NCCCn3ccnc3)c2)cc1	96	101	99	97	95	95
COc1cc(/C=C2\SC(=Nc3ccc(O)cc3)NC2=O)cc(OC)c1O	86	72*	83	79*	96	84
O=C(C#Cc1cccc([N+](=O)[O-])c1)c1ccccc1	78*	89	87	78*	92	85
COc1ccc(OC)c(Nc2nc(-c3sc(N)nc3C)cs2)c1	88	79*	87	77*	90	79*
Cc1cc(C)cc(OCC(=O)Nc2nonc2NC(=O)COc2cc(C)cc(C)c2)c1	95	97	95	96	95	94
O=C(/C=C/c1cccc([N+](=O)[O-])c1)OCC(=O)c1ccccc1	96	106	94	96	98	101
CC(=O)N1CC(=O)N(Cc2ccccc2)/C(=C/c2ccccc2)C1=O	95	99	99	95	94	97
Cn1nnc(NC(=S)NC(=O)c2ccc(-c3ccc(Br)cc3)o2)n1	87	76*	86	81	96	87
CCOc1ccccc1NC(=O)NC(C)c1ccncc1 (stereo unspecified)	96	98	98	97	98	99
CCn1c(NCc2cccs2)nc2ccccc21	99	106	99	105	97	100
CCOc1ccc(C2C(C(=O)/C=C/c3ccco3)=C(O)C(=O)N2CCN2CCOCC2)cc1OC (stereo unspecified)	97	103	99	100	99	102
Cc1ccc(NCC(=O)c2ccccc2)cc1Cl	92	91	88	93	82	78*
CCN1C(c2ccccc2)=C(c2ccccc2)S/C1=C/C=C1\SC(=S)N(C)C1=O	69*	71*	71*	67*	72*	66*
N#Cc1c(=O)c2nc(NCCCO)ncc2n2c(=O)c3ccccc3[nH]c12	93	103	86	84	96	91
O=C(CN1C(=O)S/C(=C/c2ccncc2)C1=O)N1CCOCC1	100	103	95	99	98	97
O=C(CCl)Nc1cccn2ncnc12	102	120*[activator]	113	114	105	110
CCCCCCCC(=O)NNC(=O)Cc1ccccc1	95	93	96	97	94	95
